Here are results for 29 compounds from PubChem BioAssay (NCATS).

Assay [1] in a line: P-glycoprotein substrates identified in KB-3-1 adenocarcinoma cell line, qHTS therapeutic library screen (AID 1346986). Note: nearly all actives have a fitted effect of over 60% in size.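 Note: potency is for cytotoxicity meaning loss of cell viability.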 An outline of the steps:
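Resistance attributable to P-gp was assessed by comparing AC50 in KB-8-5-11 with parental KB-3-1 and by tariquidar reversal. Cells were exposed 72 h and viability read by CellTiter-Glo.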
(In general: In qHTS, concentration-response curves come from the screen itself.)

Assay [2] can be described thus: P-glycoprotein substrates identified in KB-8-5-11 adenocarcinoma cell line, qHTS therapeutic library screen (AID 1346987). Note: nearly all actives have a fitted effect of over 65% in size. An outline of the steps:
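Steps: plate 500 KB-8-5-11 cells/well in DMEM + 10% FCS (colchicine removed); pin compounds in dose-response; incubate 72 h, 37 degree C, 5% CO2; add CellTiter-Glo, 5 min; read luminescence.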

Where “and” joins values, the source holds several entries; their conditions need not be identical. Equal entries are not always repeated. Results filed as inconclusive are left out. Calls of active or inactive are those of the source. Calls come from the whole dose curve; as a rule, active = well fitted curve in the direction sought with a large enough effect; inconclusive = small, poorly fitted or top-dose-only effect, or another doubt; inactive = no such curve, though single readings can be large; an effect the other way counts as inactive or inconclusive.
Potency is the fitted concentration of half-maximal effect.

Consider `CC1(C)CCC2(C(=O)OC3OCC(O)C(O)C3O)CCC3(C)C(=CCC4C5(C)CC(O)C(OC6OC(COC7OCC(O)C(O)C7O)C(O)C(O)C6O)C(C)(C)C5CCC43C)C2C1` (stereo not drawn), for which the outcome in assay [1] and in assay [2] was “inactive [at 9.29 µM]” each time.
Turning to `CC(C)S(=O)(=O)N[C@H]1CCOC[C@@H]1c1ccc(-c2ccc(C#N)s2)cc1`, the Potency entry in assay [1] and in assay [2] was “inactive” each time.
Take `C/C1=C\CC[C@H](C)CCO[C@@H]2O[C@H](CO[C@@H]3OC[C@](O)(COC1=O)[C@H]3O)[C@@H](O)[C@H](O)[C@H]2O`: the Potency result in assay [1] and in assay [2] was “inactive” in each case.
In the case of `CC(=O)O[C@H]1[C@H](O[C@H]2[C@@H]3C=CO[C@@H](O[C@@H]4O[C@H](CO)[C@@H](O)[C@H](O)[C@H]4O)[C@@H]3[C@@]3(CO)O[C@@H]23)O[C@@H](C)[C@H](OC(=O)/C=C/c2ccccc2)[C@H]1OC(=O)/C=C/c1ccccc1`, the outcome in assay [1] and in assay [2] was “inactive [at 9.29 µM]” in each case.
Regarding `CCC(O)C(C)C1CCC(C(C)C(=O)O)O1` (stereo not drawn), the Potency entry in assay [1] and in assay [2] was “inactive” each time.
`CCC(O)(C(=O)OCc1ccccc1NC(=O)CCC(=O)O)C(C)O` (stereo not drawn): the Potency result in assay [1] and in assay [2] was “inactive” throughout.
Turning to `CC(=O)O[C@@H]1[C@@H](OC(=O)/C=C/c2ccccc2)[C@@H](OC(C)=O)[C@H](O[C@H]2[C@@H]3C=CO[C@@H](O[C@@H]4O[C@H](CO)[C@@H](O)[C@H](O)[C@H]4O)[C@@H]3[C@@]3(CO)O[C@@H]23)O[C@H]1C`, the Potency entry in assay [1] and in assay [2] was “inactive” throughout.
With `Cc1noc(=O)c2ccc(NC(=O)C(O)(CC(C)(C)c3cccc4c3OCC4)C(F)(F)F)cc12` (stereo not drawn), the Potency result in assay [1] and in assay [2] was “inactive” throughout.
With `CC(=O)N[C@@H](CCCCN)C(=O)N(C)[C@@H](CC(C)C)C(=O)N[C@H](C(=O)N(C)[C@@H](Cc1ccccc1)C(=O)N[C@H](Cc1ccccc1)C(N)=O)C(C)C`, the outcome in assay [1] and in assay [2] was “inactive [at 5.11 µM]” each time.
Take `CC1=C(C)C(=O)OC(C(C)C2CCC3C4C5OC5C5(O)CC(OC6OC(CO)C(OC7OC(C)C(O)C(O)C7O)C(O)C6O)CC(O)C5(C)C4CCC23C)C1` (stereo not drawn): the Potency entry in assay [1] and in assay [2] was “inactive” each time.
For `CC1OC(O[C@H]2CC[C@@]3(C)C(CC[C@]4(C)C3CC=C3C5CC(C)(C)CC[C@]5(C(=O)OC5OC(CO)C(OC6OC(COC7OCC(O)C(O)C7O)C(O)C(O)C6O)C(O)C5O)CC[C@]34C)C2(C)C)C(O)C(O)C1OC1OCC(OC2OCC(O)C(O)C2O)C(O)C1O` (stereo partly drawn), the outcome in assay [1] and in assay [2] was “inactive [at 9.29 µM]” each time.
On to `CC1CC(O)C2(OC1=O)OC1C(O)C3C4CCC5CC(OC6OC(CO)C(O)C(O)C6OC6OC(C)C(O)C(O)C6O)CCC5(C)C4CCC3(C)C1C2C` (stereo not drawn), for which the Potency result in assay [1] and in assay [2] was “inactive” in each case.
In the case of `CC/C=C\C/C=C\C/C=C\CCCCCCCC(=O)OCC(O)COC1OC(CO)C(O)C(O)C1O` (stereo not drawn), the Potency entry in assay [1] and in assay [2] was “inactive” each time.
For `CC(=O)O[C@H]1[C@@H](O)[C@H](O[C@H]2[C@@H]3C=CO[C@@H](O[C@H]4O[C@@H](CO)[C@H](O)[C@@H](O)[C@@H]4O)[C@@H]3[C@@]3(CO)O[C@@H]23)O[C@@H](C)[C@@H]1OC(=O)/C=C/c1ccccc1`, the Potency result in assay [1] and in assay [2] was “inactive” in each case.
Consider `CC(=O)O[C@]1(C(C)=O)CC[C@H]2[C@@H]3C[C@H](C)C4=CC(=O)C=C[C@]4(C)[C@@]3(F)[C@@H](O)C[C@@]21C`, for which the Potency entry in assay [1] and in assay [2] was “inactive” in each case.
As to `Cn1cc(-c2ccc3nnc(Sc4ccc5nn(C)cc5c4)n3n2)cn1`, the Potency entry in assay [1] and in assay [2] was “inactive” throughout.
Turning to `O=C(O)Cc1cn(C2OCC(O)C(O)C2O[C@@H]2O[C@H](CO)[C@@H](O)[C@H](O)[C@H]2O)c2ccccc12` (stereo partly drawn), the Potency entry in assay [1] and in assay [2] was “inactive” in each case.
Turning to `COc1ccc(CN2C(=O)C(=O)c3cc(S(=O)(=O)N4CCC[C@H]4COc4cccnc4)ccc32)cc1`, the Potency entry in assay [1] and in assay [2] was “inactive” throughout.
For `CC(=O)C1=CCC2C3CCC4CC(O[C@@H]5O[C@H](CO)[C@@H](O[C@@H]6O[C@@H](C)[C@H](O)[C@@H](O)[C@H]6O)[C@H](O)[C@H]5O[C@@H]5O[C@H](CO)[C@@H](O)[C@H](O)[C@H]5O)CCC4(C)C3CCC12C` (stereo partly drawn), the Potency entry in assay [1] and in assay [2] was “inactive” throughout.
For the compound `O=C(O)c1cn(C2CC2)c2cc(N3C[C@@H]4C[C@H]3CN4)c(F)cc2c1=O`, the Potency entry in assay [1] and in assay [2] was “inactive” throughout.
Take `C=C1C(=O)OC2CC3(C)C(CC12)C(C)=CC(O)C3OC(C)=O` (stereo not drawn): the Potency entry in assay [1] and in assay [2] was “inactive” each time.
In the case of `O=C1NC(=O)C(c2cn(-c3ccccc3)nc2-c2ccc(F)cc2)N1` (stereo not drawn), the Potency entry in assay [1] and in assay [2] was “inactive” in each case.
Take `O=C(O)[C@H](Cc1ccc(Nc2nccc3ccncc23)cc1)NC1=C(Br)C(=O)C12CCCCC2`: the Potency entry in assay [1] and in assay [2] was “inactive” throughout.
On to `COc1cc2occc2c(O[C@@H]2O[C@H](CO)[C@@H](O)[C@H](O)[C@H]2O)c1CCC(=O)O`, for which the Potency entry in assay [1] and in assay [2] was “inactive” throughout.
Turning to `COc1cc2c3c(cc4ccccc4c3c1O)NC2=O`, the Potency result in assay [1] and in assay [2] was “inactive” in each case.
On to `CN[C@@H]1[C@H](O[C@H]2[C@H](O[C@@H]3[C@@H](O)[C@H](O)[C@@H](N=C(N)N)[C@H](O)[C@H]3N=C(N)N)O[C@@H](C)[C@]2(O)C=O)O[C@@H](CO)[C@H](O)[C@H]1O`, for which the Potency entry in assay [1] and in assay [2] was “inactive” in each case.
For the compound `Nc1ccc(/C=C/C(=O)NCc2cc3cc(-c4ccc(C(=O)N5CCC(F)(F)CC5)cc4)cc(-c4ccc(F)cc4)c3o2)cn1`, the Potency in assay [1] is 517 nM (active); in assay [2] it was 5.17 µM (active) and 5.8 µM (active).
As to `C[C@H](NC(c1cccc2[nH]c(=O)c(=O)[nH]c12)P(=O)(O)O)c1ccc(Br)cc1` (stereo partly drawn), the Potency entry in assay [1] and in assay [2] was “inactive” in each case.
In the case of `Cc1c(CN2CCN(C(=O)C(C)O)CC2)sc2c(N3CCOCC3)nc(-c3cnc(N)nc3)nc12` (stereo not drawn), the figures for the Potency in assay [1] and in assay [2] were 259 nM (active) and 820 nM (active), respectively.
